# Values joined by “and” are separate entries in the source; they are usually repeats but may differ in a detail not shown here. Equal values may be shown once.
# Assays:
# Details in all cases: Compound concentration 20.0 uM, Protein concentration 2.0 uM, Result type QC Liability
# [1] = molecular target: Tyrosine-protein kinase ABL1 (Homo sapiens) (UniProt P00519)
# [2] = molecular target: Cyclin-dependent kinase 2 (Homo sapiens) (UniProt P24941)
# [3] = molecular target: Casein kinase I isoform delta (Homo sapiens) (UniProt P48730)
# Chain of Casein kinase I isoform delta (Homo sapiens) (P48730 whole entry, looked up, canonical isoform): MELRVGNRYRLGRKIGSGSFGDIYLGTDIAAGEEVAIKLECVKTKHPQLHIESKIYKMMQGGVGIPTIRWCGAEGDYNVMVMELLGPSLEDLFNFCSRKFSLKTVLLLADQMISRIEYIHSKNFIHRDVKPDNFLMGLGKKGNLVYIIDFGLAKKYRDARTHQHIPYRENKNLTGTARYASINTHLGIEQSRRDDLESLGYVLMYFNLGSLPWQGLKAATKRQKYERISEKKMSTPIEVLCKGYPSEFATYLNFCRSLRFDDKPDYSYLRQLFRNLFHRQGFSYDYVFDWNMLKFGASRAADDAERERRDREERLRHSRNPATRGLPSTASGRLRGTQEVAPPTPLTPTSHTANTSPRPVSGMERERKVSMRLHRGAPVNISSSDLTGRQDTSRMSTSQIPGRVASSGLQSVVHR
# [4] = molecular target: Glycogen synthase kinase-3 beta (Homo sapiens) (UniProt P49841)
# Chain of Glycogen synthase kinase-3 beta (Homo sapiens) (P49841 whole entry, looked up): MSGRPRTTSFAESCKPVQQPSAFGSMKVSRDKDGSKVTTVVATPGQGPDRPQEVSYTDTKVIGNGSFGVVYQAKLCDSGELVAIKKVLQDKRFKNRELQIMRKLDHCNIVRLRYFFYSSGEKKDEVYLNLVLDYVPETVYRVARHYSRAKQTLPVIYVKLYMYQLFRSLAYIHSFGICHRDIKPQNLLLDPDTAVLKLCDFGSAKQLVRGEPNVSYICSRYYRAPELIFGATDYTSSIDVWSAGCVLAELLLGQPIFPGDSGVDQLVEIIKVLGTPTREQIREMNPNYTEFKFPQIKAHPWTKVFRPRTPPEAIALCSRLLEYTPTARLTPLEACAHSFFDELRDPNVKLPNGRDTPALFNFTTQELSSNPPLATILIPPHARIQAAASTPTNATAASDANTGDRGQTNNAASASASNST
# [5] = molecular target: Mitogen-activated protein kinase 1 (Homo sapiens) (UniProt P28482)
# Chain of Mitogen-activated protein kinase 1 (Homo sapiens) (P28482 whole entry): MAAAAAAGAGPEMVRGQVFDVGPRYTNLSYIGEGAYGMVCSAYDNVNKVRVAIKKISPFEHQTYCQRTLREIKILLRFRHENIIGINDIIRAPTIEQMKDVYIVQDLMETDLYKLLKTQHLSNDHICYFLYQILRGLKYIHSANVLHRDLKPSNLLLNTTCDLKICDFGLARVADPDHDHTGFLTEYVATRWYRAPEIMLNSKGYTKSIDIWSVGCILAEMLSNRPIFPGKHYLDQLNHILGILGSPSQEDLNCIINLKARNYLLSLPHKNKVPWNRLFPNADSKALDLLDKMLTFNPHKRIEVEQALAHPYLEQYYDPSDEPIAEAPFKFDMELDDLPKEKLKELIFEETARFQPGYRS
# [6] = molecular target: T1, Aurora kinase A (Homo sapiens) (UniProt O14965)
# T1 sequence (whole entry): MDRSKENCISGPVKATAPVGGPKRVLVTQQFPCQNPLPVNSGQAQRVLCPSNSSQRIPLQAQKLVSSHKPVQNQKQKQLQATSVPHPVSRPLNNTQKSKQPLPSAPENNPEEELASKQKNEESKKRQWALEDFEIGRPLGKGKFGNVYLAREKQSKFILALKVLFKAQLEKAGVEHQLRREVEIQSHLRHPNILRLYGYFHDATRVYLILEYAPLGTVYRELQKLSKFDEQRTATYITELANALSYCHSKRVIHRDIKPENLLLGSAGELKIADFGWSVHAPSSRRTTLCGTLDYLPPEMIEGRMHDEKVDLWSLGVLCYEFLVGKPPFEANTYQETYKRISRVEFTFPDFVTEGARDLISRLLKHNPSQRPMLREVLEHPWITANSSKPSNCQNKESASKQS
# Chain of Tyrosine-protein kinase ABL1 (Homo sapiens) (P00519 whole entry): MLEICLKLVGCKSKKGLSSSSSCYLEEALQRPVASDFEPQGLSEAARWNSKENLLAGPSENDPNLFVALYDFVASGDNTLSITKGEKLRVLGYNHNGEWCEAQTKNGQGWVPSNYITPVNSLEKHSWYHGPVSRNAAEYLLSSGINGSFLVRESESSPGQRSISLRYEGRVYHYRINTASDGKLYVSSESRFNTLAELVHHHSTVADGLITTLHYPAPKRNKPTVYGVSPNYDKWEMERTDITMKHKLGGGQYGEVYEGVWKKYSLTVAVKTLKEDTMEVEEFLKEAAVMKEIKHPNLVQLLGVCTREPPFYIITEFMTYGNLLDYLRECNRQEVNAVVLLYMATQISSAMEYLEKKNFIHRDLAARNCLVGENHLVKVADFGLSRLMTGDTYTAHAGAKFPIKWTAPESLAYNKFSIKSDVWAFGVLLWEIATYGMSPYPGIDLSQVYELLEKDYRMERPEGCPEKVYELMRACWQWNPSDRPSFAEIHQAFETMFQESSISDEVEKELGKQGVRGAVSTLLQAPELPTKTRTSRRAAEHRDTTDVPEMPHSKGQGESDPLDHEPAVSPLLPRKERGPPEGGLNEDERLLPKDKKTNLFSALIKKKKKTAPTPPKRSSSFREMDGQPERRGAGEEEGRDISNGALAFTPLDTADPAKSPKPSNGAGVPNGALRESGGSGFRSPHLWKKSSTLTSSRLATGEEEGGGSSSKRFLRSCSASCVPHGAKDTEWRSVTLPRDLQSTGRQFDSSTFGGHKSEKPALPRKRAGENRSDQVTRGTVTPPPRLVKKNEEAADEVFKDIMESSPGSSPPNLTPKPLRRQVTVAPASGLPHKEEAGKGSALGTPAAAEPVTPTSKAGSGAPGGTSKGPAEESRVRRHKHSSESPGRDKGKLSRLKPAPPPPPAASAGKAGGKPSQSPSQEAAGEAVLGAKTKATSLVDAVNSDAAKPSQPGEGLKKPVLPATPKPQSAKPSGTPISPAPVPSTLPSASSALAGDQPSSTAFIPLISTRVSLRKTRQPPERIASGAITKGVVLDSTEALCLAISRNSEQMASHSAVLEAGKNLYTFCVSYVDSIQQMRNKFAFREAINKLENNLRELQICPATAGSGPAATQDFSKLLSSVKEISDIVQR
SMILES,ΔTm [1],ΔTm [2],ΔTm [3],ΔTm [4],ΔTm [5],ΔTm [6]
CN1Cc2nccc(-c3cn(C)nc3-c3ccc(F)cc3)c2C1=O,1.06 °C,0.02 °C,8 °C,-0.07 °C,0.37 °C,-0.11 °C
O=C(NCCS(=O)(=O)c1ccc(C(F)(F)F)cn1)c1ccc(Cl)cc1,0 °C,0.73 °C,0.23 °C,-1.08 °C,0.3 °C,-0.52 °C
C[C@@]1(Cc2ccc(C#N)cc2)C(=O)N(c2cc(Cl)cc(Cl)c2)c2ncc(C(=O)NC3(c4nc(C5CCC5)no4)CC3)n21,0.13 °C,-0.03 °C,3.08 °C,10.7 °C,3.07 °C,11.8 °C
CC[C@H](Nc1c(C#N)c(-c2ccc(-c3cccc(C)c3F)cc2)nc2cnccc12)C(=O)O,1.4 °C,-0.67 °C,-0.79 °C,-0.59 °C,-0.11 °C,2.03 °C
Cc1cc2nc(N3CCC(C(=O)NC4CCCC4)CC3)n(C(C)C)c2cc1C,0.22 °C,0.23 °C,0.04 °C,0.31 °C,0 °C,0.01 °C
C[C@H](CCC(=O)O)[C@H]1CC[C@H]2[C@@H]3[C@H](O)C[C@@H]4C[C@H](O)CC[C@]4(C)[C@H]3C[C@H](O)[C@]12C,0.17 °C,0.08 °C,0.33 °C,-0.66 °C,0.4 °C,-1.53 °C
CCCCc1oc2ccccc2c1C(=O)c1cc(I)c(OCCN(CC)CC)c(I)c1,0.12 °C,0.14 °C,0.32 °C,-0.84 °C,0.02 °C,-1.66 °C
CCN(C(=O)c1cc(F)ccc1Oc1cncnc1N1CC2(CCN(C[C@H]3CC[C@H](NS(=O)(=O)CC)CC3)CC2)C1)C(C)C,0.01 °C,0.94 °C,-0.25 °C,-0.47 °C,0.35 °C,-1.01 °C
CNc1nc(Nc2ccc(C(=O)N3CCOCC3)cc2OC)ncc1Cl,0.4 °C,0.09 °C,-0.01 °C,-0.95 °C,0.36 °C,3.14 °C
c1ccc2c(-c3coc4cc(-c5ccc(N6CCNCC6)cc5)cnc34)ccnc2c1,3.66 °C,-0.03 °C,1.09 °C,-0.47 °C,0 °C,-0.46 °C
CCO[C@H](COc1ccc(C(F)(F)F)cc1)CSc1ccc(OCC(=O)O)c(C)c1,0.26 °C,0.43 °C,0.11 °C,-0.41 °C,0.32 °C,-1.04 °C
O=C(Nc1cccc(C(F)(F)F)c1)c1cccc(-n2cc(-c3ccco3)nn2)c1,0.46 °C,0.62 °C,-5.13 °C,-7.24 °C,-10.6 °C,-2.64 °C
CC(=O)Nc1c(F)cc(C(=O)N[C@H]2CC[C@H](O)CC2)cc1O[C@@H](C)c1ccccc1,0.21 °C,0.97 °C,-0.03 °C,-0.82 °C,0.43 °C,-0.15 °C
C=CC1C[C@]1(NC(=O)[C@@H]1C[C@@H](Oc2cc(-c3csc(NC(=O)C(C)C)n3)nc3c(Br)c(OC)ccc23)CN1C(=O)[C@@H](NC(=O)OC1CCCC1)C(C)(C)C)C(=O)O (some centres undefined),0.33 °C,0.56 °C,0 °C,-2.17 °C,-1.13 °C,0.81 °C
CC(C)N1CCN(Cc2cnc(-c3cc(-c4cccc5[nH]ccc45)cc4[nH]ncc34)o2)CC1,2.44 °C,0.6 °C,1.32 °C,3.63 °C,0.24 °C,4.96 °C
CN(C)C(=O)Cn1cc(-c2ccc(-c3nnc4ccccn34)cc2)cn1,-0.4 °C,0.44 °C,0.44 °C,-0.7 °C,0.27 °C,-0.04 °C
O=C(CNC(=O)c1ccc(-c2ccccc2)cc1)NC1CCCc2ccccc21 (centres undefined),0.75 °C,-0.06 °C,-1.78 °C,-2.76 °C,0.17 °C,-1.46 °C
CC[C@@H](C(=O)OC)n1c(=O)c2ccccc2n(Cc2cn(C)c3cccc(C)c23)c1=O,-0.76 °C,0.06 °C,0.32 °C,-0.47 °C,0.23 °C,-0.05 °C
CCNC1=N[C@@H]2[C@@H](O)[C@H](O)[C@@H](CO)O[C@@H]2S1,0.07 °C,0.73 °C,0.01 °C,-0.6 °C,0.28 °C,-0.73 °C
COc1ccc(-c2c(-c3ccccc3)oc3ncnc(O[C@H](C)CCCCC(=O)O)c23)cc1,-0.07 °C,-2.59 °C,-0.84 °C,-2 °C,-3.65 °C,5.26 °C
CC(C)(C)OC(=O)CN(Cc1ccc(Cl)cc1)Cc1ccc([N+](=O)[O-])s1,0.48 °C,0.83 °C,0.3 °C,-0.54 °C,0.12 °C,-1.37 °C
COC1(C#Cc2ccc(Cl)c(-c3ncc4c(n3)-c3sc(NC(C)=O)nc3CC4)c2)CCN(C)CC1,0.87 °C,-0.1 °C,1.14 °C,-0.95 °C,0.03 °C,0 °C

SMILES,ΔTm [1],ΔTm [2],ΔTm [3],ΔTm [4],ΔTm [5],ΔTm [6]
CC(C)S(=O)(=O)c1ccccc1Nc1nc(N[C@@H]2CCCN(CCCCCCCNC(=O)COc3cccc4c3C(=O)N(C3CCC(=O)N(C)C3=O)C4=O)C2)ncc1Cl (some centres undefined),1.22 °C,1.08 °C,1.07 °C,8.52 °C,0.83 °C,7.69 °C
C[C@@H](Oc1cc(-n2cnc3ccc(OC4CCN(C)CC4)cc32)sc1C(N)=O)c1ccccc1Cl,1.32 °C,-0.97 °C,0.23 °C,1.25 °C,0.3 °C,0.44 °C
Cc1c(CCC(=O)O)cccc1NC(=O)[C@@H](c1ccc(-c2cncc(Cl)c2)c(F)c1)C1CCCC1,1.34 °C,-0.35 °C,-0.06 °C,0.61 °C,-0.61 °C,4.78 °C
COc1cc(C)c(S(=O)(=O)N(C)CCOCC(=O)N(C)[C@H]2CCC[C@@H](N3CCN(C)CC3)C2)c(C)c1,-0.63 °C,0.33 °C,0.16 °C,-0.91 °C,-0.21 °C,-0.27 °C
CN1CCC(C#N)(NC(=O)[C@@H](NC(=O)N2CCOCC2)C(C)(C)C)CC1,-0.07 °C,0.23 °C,0.3 °C,-0.75 °C,0.52 °C,-0.18 °C
COc1ccc2c(O[C@@H]3C[C@H]4C(=O)N[C@]5(C(=O)O)CC5/C=C\CCCCC[C@H](NC(=O)OC5CCCC5)C(=O)N4C3)cc(-c3csc(NC(=O)C(C)C)n3)nc2c1C (some centres undefined),0.27 °C [middle of 4 runs],0.77 °C [middle of 4 runs],0.4 °C [middle of 4 runs],-0.22 °C [middle of 4 runs],0.48 °C [middle of 4 runs],0.2 °C [middle of 4 runs]
N[C@@H]1CCCN(c2c(/C=C3\SC(=O)NC3=O)cccc2-c2ccccc2)C1,-0.18 °C,2.37 °C,0.88 °C,3.72 °C,0.64 °C,-0.48 °C
COCCc1ccc(-c2c(C)nc3c(N4CCOCC4)ccnn23)cn1,0.28 °C,0.2 °C,0.24 °C,-0.61 °C,0.69 °C,0.4 °C
c1ccc2c(c1)SCc1c-2[nH]c2ccccc12,-6.18 °C,-4.12 °C,-0.03 °C,1.83 °C,0.46 °C,-4.16 °C
Cc1cc(=O)n(C)c2cc(N3C(=O)CC[C@H](NS(=O)(=O)CC(C)C)[C@H]3c3ccc(Cl)cc3)ccc12,0.08 °C,0.6 °C,-0.11 °C,-0.55 °C,0.38 °C,0.15 °C
CCCN1C(=O)c2ccc(Cl)cc2Nc2ncccc21,0.81 °C,0.95 °C,0.61 °C,0.22 °C,0.22 °C,1.35 °C
CS(=O)(=O)c1cc(C2(NC(=O)c3cncc4c3cnn4-c3ccc(F)cc3)CC2)ccn1,0.11 °C,0.77 °C,0.73 °C,-0.04 °C,-0.47 °C,0.05 °C
CN(C)[C@H]1CC[C@H](Nc2ncc3ncnc(Nc4ccc(F)c(Cl)c4)c3n2)CC1,3.21 °C,1.27 °C,1.07 °C,1.75 °C,0.51 °C,0.2 °C
Cc1sc(C(=O)c2cncnc2N[C@@H]2C[C@H](COS(N)(=O)=O)[C@@H](O)C2)cc1[C@@H]1NCCc2ccc(Cl)cc21,0.37 °C,0.66 °C,-0.59 °C,0.3 °C,-0.53 °C,-0.27 °C
COc1ccc(-c2cc3c(C)nc(N)nc3n([C@H]3CC[C@H](OCCO)CC3)c2=O)cn1,0.46 °C,0 °C,-0.16 °C,-0.85 °C,0.38 °C,-0.59 °C
CCC(F)(F)c1cc(N2CCC(S(C)(=O)=O)CC2)nc2sc(C(N)=O)c(N)c12,0.45 °C and 1.08 °C and 2.55 °C,0.38 °C and 0.74 °C and 0.49 °C,1.03 °C and 1.35 °C and 2.12 °C,0.35 °C and -0.21 °C and 1.09 °C,0.45 °C and 0.46 °C and 0.62 °C,0.98 °C and 0.42 °C and 1.33 °C
C[C@H](CCC(=O)O)[C@H]1CC[C@H]2[C@@H]3CC[C@@H]4C[C@H](O)CC[C@]4(C)[C@H]3C[C@H](O)[C@]12C,-0.07 °C,0.15 °C,0.54 °C,-0.7 °C,0.2 °C,-0.62 °C
CN[C@@H](C)C(=O)N[C@H](C(=O)N1CCC[C@H]1C(=O)Nc1sc(-c2ncco2)nc1-c1ccccc1)C1CCCCC1,0.05 °C,-0.21 °C,-0.13 °C,-0.9 °C,0.08 °C,-0.03 °C
CCCCC(C)(O)C/C=C/[C@H]1[C@H](O)CC(=O)[C@@H]1CCCCCCC(=O)O (some centres undefined),0.39 °C,0.57 °C,-0.02 °C,0.33 °C,-0.33 °C,-0.31 °C
CCn1c(=O)c2c(C)c(C(=O)N3CCC(O)CC3)sc2n(CCC(F)(F)F)c1=O,0.35 °C,0.49 °C,0.3 °C,-0.42 °C,0.14 °C,0.03 °C
Cc1c(CN2CCC3(CC2)CN(c2ncnc4sc(CC(F)(F)F)cc24)C3)ccc2c1cc(C#N)n2CC(N)=O,0.27 °C,-0.01 °C,0.92 °C,0.64 °C,0.12 °C,0.16 °C
CN1CCCN(C(=O)c2cccc(-c3ccc(/C=C4/C(=O)Nc5ccc(Cl)cc54)o3)c2)CC1,1.94 °C,2.38 °C,2.04 °C,5.85 °C,-0.12 °C,1.88 °C

# — ChEMBL document CHEMBL5308504, “Tm Shift (DSF) assay results for EUbOPEN Chemogenomics Library” (2023)
